About 79,000 compounds went through this panel and 15% of them were active in at least one assay; those are over-represented in the sample as a whole. The source made the active and inactive calls. Rule as the data show it: active = growth inhibition above about 70%; inactive = the rest.
Key:
[1] = NCI Yeast Anticancer Drug Screen. Data for the rad50 strain (AID 155);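 also: 0% = growth of vehicle-only cultures of the same strain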; conditions: S. cerevisiae rad50 strain growth inhibition; at 50.0 µM; stronger effect = higher value
Method in brief: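 Yeast carrying a defined DNA repair defect were exposed to test compounds, and growth was compared with vehicle-treated controls to give percent inhibition.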

[2] = NCI Yeast Anticancer Drug Screen. Data for the mec2-1 strain (AID 157); conditions: S. cerevisiae mec2-1 strain, at 50.0 µM, stronger effect = higher value
Method in brief: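 Readout is yeast growth inhibition, normalised to vehicle-treated controls, in the mec2-1 strain exposed to compound.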

[3] = NCI Yeast Anticancer Drug Screen. Data for the sgs1 mgt1 strain (AID 161);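 also: 0% = growth of cultures given vehicle only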; conditions: S. cerevisiae sgs1 mgt1 strain, at 50.0 µM, stronger effect = higher value
Method in brief: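 Compounds are added to genetically altered yeast, and growth is compared with cultures given vehicle alone to give percent inhibition.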

[4] = NCI Yeast Anticancer Drug Screen. Data for the cln2 rad14 strain (AID 165);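 also: 0% = growth equal to vehicle treated cultures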; conditions: S. cerevisiae cln2 rad14 strain, at 50.0 µM, stronger effect = higher value
Method in brief: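 Relative to vehicle controls, growth inhibition of compound-treated cln2 rad14 yeast was recorded.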

[5] = NCI Yeast Anticancer Drug Screen. Data for the bub3 strain (AID 167); conditions: S. cerevisiae bub3 mutant strain, at 50.0 µM, stronger effect = higher value
Method in brief: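 Compounds were applied to a genetically altered yeast strain carrying a cell-cycle control defect. Growth inhibition was scored against vehicle-treated controls.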

[6] = NCI Yeast Anticancer Drug Screen. Data for the mlh1 rad18 strain (AID 175); conditions: S. cerevisiae mlh1 rad18 strain growth inhibition; at 50.0 µM; stronger effect = higher value
Method in brief: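 Test agents were incubated with a yeast strain of defined genotype (DNA damage repair defect). Inhibition of growth was derived by comparison with vehicle-exposed cultures.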

Measured: growth inhibition

CC1(CO)CSC(Nc2ccc(Cl)c(Cl)c2)=N1 (configuration not stated)
inactive: [1] 19.1% | [2] -12.9% | [3] 37.8% | [4] 32.5% | [5] 20.1% | [6] 19.1%

CC/C(N)=N\OC(=O)c1ccccc1
inactive: [1] 14.3% | [2] -4.75% | [3] -4.45% | [4] -44.4% | [5] 2.8% | [6] -5%

[B]C(=O)NC(CC(C)C)C(=O)NCC(=O)NC1c2ccsc2C(=O)C1O (configuration not stated) (tested in a mixture with another compound)
inactive: [1] -23.5% | [2] 3.95% | [3] -23.8% | [4] -8.45% | [5] 0% | [6] 2.05%

CC(C)=Cc1ccccc1C1(C)C(c2ccccc2)=C1c1ccccc1
inactive: [1] -3.35% | [2] 8.6% | [3] -9.25% | [4] 26.1% | [5] -0.3% | [6] -3.6%

O=[N+]([O-])c1ccc(N=Cc2ccccc2O)c(O)c1
inactive: [1] 21.9% | [2] -4.05% | [3] 2.75% | [4] -8.55% | [5] 20.8% | [6] -2.05%

COC(=O)N/N=C(\C)c1sc(-c2nc(C)c(/C(C)=N/NC(=O)OC)s2)nc1C
inactive: [1] 17.9% | [2] 0.95% | [3] -27.4% | [4] -35.6% | [5] 3.05% | [6] 1.05%

CC(C)(O)CC(=O)/C=C\c1ccc2c(c1)OCO2
inactive: [1] 25.9% | [2] 27.9% | [3] 10.1% | [4] -11.9% | [5] -4.4% | [6] 4.35%

O=P(O)(O)OC1OC(n2cnc3c(NCc4ccc(F)cc4)ncnc32)C(O)C1O (configuration not stated)
inactive: [1] 0.3% | [2] 2.3% | [3] -13.1% | [4] -18.2% | [5] 2% | [6] -25.7%

CC1CC(C)NC(C)C1 (configuration not stated)
inactive: [1] -17.1% | [2] -25.6% | [3] -50% | [4] 3.15% | [5] -10.9% | [6] -7.6%

COc1ccc2[nH]c(Br)c(CCNC(C)=O)c2c1
inactive: [1] -25.6% | [2] -7.4% | [3] -16.9% | [4] 1.9% | [5] -4.55% | [6] -31.9%

Cc1ncc(C(=O)O)c(CO)c1N
inactive: [1] 7.45% | [2] -15.9% | [3] -14.8% | [4] 13.3% | [5] -18.4% | [6] 4.8%

CCOC(=O)NC(Nc1ccc(OC(F)(F)F)cc1)(C(F)(F)F)C(F)(F)F
inactive: [1] -8.7% | [2] -8.2% | [3] -39.1% | [4] -1.25% | [5] -19.9% | [6] -0.3%

C[Si](C)(C)O[Si](C)(C)CCl
inactive: [1] -28.9% | [2] -12.4% | [3] -3.1% | [4] -10.2% | [5] -6.2% | [6] -34.2%

O=S(=O)(c1ccc(O)c(Cl)c1)c1ccc(O)c(Cl)c1
inactive: [1] 32.8% | [2] 37.5% | [3] 16.1% | [4] 36.7% | [5] 47.2% | [6] 31.1%

NC(Cc1cccnn1)C(=O)O (configuration not stated)
inactive: [1] -29.2% | [2] -22.8% | [3] -29.2% | [4] -58.9% | [5] -25.4% | [6] -5.25%

CC(C)CNC(=O)Nc1ccccc1C(F)(F)F
inactive: [1] -6.5% | [2] -8.4% | [3] -23.6% | [4] -4.55% | [5] 7.7% | [6] -14.4%

COC(=O)CCCC(=O)NC1=C(NCc2ccccc2)C(=O)c2ccccc2C1=O
inactive: [1] 10.1% | [2] 12.3% | [3] 33.6% | [4] 13.8% | [5] 32.1% | [6] -0.35%

c1ccc(N=C2SC(c3ccccc3)CN2C23CC4CC(CC(C4)C2)C3)cc1 (configuration not stated)
inactive: [1] -18.4% | [2] -6.5% | [3] -38% | [4] -64.5% | [5] -1.2% | [6] -9.8%

CCN(CC)CC(=O)Nc1c(C(N)=O)nnn1Cc1cc(Cl)c(C(=O)c2ccc(Cl)cc2)c(Cl)c1
inactive: [1] 41.8% | [2] -14.5% | [3] 5.15% | [4] 7.95% | [5] 15.9% | [6] -36.1%

CN(C)c1ccc(C=Nc2cc(S(=O)(=O)O)cc3cc(S(=O)(=O)O)cc(O)c23)cc1
inactive: [1] -22.9% | [2] -9.7% | [3] -14.7% | [4] 31.6% | [5] 12.4% | [6] 8.85%

C#Cc1c(C)c(/C=C/C(C)=C/C=C/C(C)=C/C(=O)OC)n(C)c1C
inactive: [1] 12.2% | [2] 4.7% | [3] 20.3% | [4] 10.8% | [5] 23.6% | [6] 23.4%

CC1=NCC(=O)N1
inactive: [1] -10.2% | [2] 1.5% | [3] -1.1% | [4] -11.8% | [5] -6.1% | [6] -4%

C=CCN(N=O)C(=O)N(CCC)CCCC(NC(C)=O)C(=O)NCc1ccccc1 (configuration not stated)
inactive: [1] -3.2% | [2] -27.2% | [3] -14.4% | [4] 22.6% | [5] 2.9% | [6] -14.2%

CC1=C(CCCO)/C(=N\O)CCC1
inactive: [1] 3.75% | [2] -1.75% | [3] -3% | [4] -30.4% | [5] 17.5% | [6] -28%

Cc1cc(=O)c2ccccc2n1CCCCCCCCCCn1c(C)cc(=O)c2ccccc21
inactive: [1] -12.1% | [2] -0.25% | [3] -17% | [4] -21.9% | [5] -26.6% | [6] 26.4%

CCCCc1ccc(O)c(CN(CC)CC)c1
inactive: [1] 10.8% | [2] -8.2% | [3] -11.6% | [4] -23.6% | [5] -6.8% | [6] -2.9%

CC1(C)CC[C@]2(C(=O)O)CC[C@]3(C)C(=CC[C@@H]4[C@@]5(C)CC[C@H](OC6OC(CO)C(O)C(O)C6OC6OC(CO)C(O)C(O)C6O)C(C)(C)[C@@H]5CC[C@]43C)[C@@H]2C1 (some centres not stated)
active: [1] 86.8% | [2] 86.7% | [3] 87.1% | [4] 86.2% | [5] 84.3% | [6] 83.5%

C1COCCN2CCOCCOCCN(CCO1)CCOCC2
inactive: [1] 3.6% | [2] 11.2% | [3] -0.25% | [4] 12.7% | [5] 23.6% | [6] 23.7%

CCCCCCCC1CC(OCC)OC(CCCCCCC)O1 (configuration not stated)
inactive: [1] -1.8% | [2] -15.1% | [3] -6.95% | [4] -8.2% | [5] -2.25% | [6] -18.4%

O=C(O)CCCC1=C2CCC(=O)C=C2CCC1
inactive: [1] -15.8% | [2] -24.6% | [3] -10.3% | [4] 0.2% | [5] -20.6% | [6] -10.1%

Nc1ccc2c(c1)C(=O)c1cc(C(=O)O)ccc1-2
inactive: [1] 21.2% | [2] -2.55% | [3] 9.75% | [4] 15.9% | [5] 12.8% | [6] -10.1%

O=C(NCCCCC[N+](CCCCCNC(=O)c1ccccc1)(CCCCCNC(=O)c1ccccc1)CCCCCNC(=O)c1ccccc1)c1ccccc1
inactive: [1] 3.65% | [2] 10.4% | [3] -15.2% | [4] -2.2% | [5] -1.65% | [6] -7.85%

O=C(c1nc2ccc([N+](=O)[O-])cc2[nH]c1=O)C(O)c1ccc([N+](=O)[O-])cc1 (configuration not stated)
inactive: [1] -1.9% | [2] -6.2% | [3] 12.9% | [4] 10.1% | [5] -25.4% | [6] 31.5%

COC(=O)/C=C/c1cccc([N+](=O)[O-])c1
inactive: [1] -3.55% | [2] -2.25% | [3] 20.7% | [4] -48.8% | [5] -0.7% | [6] -18.3%

CCNc1ccc(S(=O)(=O)O)cc1C(=O)O
inactive: [1] 0.45% | [2] 4.05% | [3] 0% | [4] -11.8% | [5] 1.25% | [6] -4.6%

CCCCCCC(CC)C(N)=O (configuration not stated)
inactive: [1] 9.1% | [2] 7.8% | [3] -4.1% | [4] -7.8% | [5] -8.15% | [6] -7.6%

O=C1NC(Cc2c[nH]c3ccccc23)C(=O)N2CCCC12 (configuration not stated)
inactive: [1] -4.85% | [2] 1% | [3] -7% | [4] -6.5% | [5] -6.3% | [6] 8.85%
